Screens: PubChem BioAssay, National Center for Advancing Translational Sciences (NCATS)
Pin1 inhibitor: qHTS Assay to Find Inhibitors of Pin1; Peptidyl-prolyl cis-trans isomerase NIMA-interacting 1 (Homo sapiens), Q13526; Pin1 FP peptide displacement, HiFluor488, 10 min; Potency, µM (highest dose often 115 µM), for the others: at the highest dose activity, negative = inhibition, usual class: inhibitors; actives 0.009% (n = 390,000); AID 504891, 2011; active = well fitted inhibition curve with a large enough effect in the polarisation, with a control signal flat, not every such curve was filed as active; inconclusive = small, poorly fitted or top-dose-only effect, or effect the other way, or a change in a side signal; inactive = no such curve, though single readings can be large or run the other way; the % refers to the polarisation; note: potency is the fitted concentration of half-maximal effect; % is set by controls: 0 for no effect and ±100 for the full control effect
TrxR1 substrate: qHTS Assay for Substrates of Mammalian Selenoprotein Thioredoxin Reductase 1 (TrxR1): qHTS | Thioredoxin reductase 1, cytoplasmic (Rattus norvegicus), O89049 | purified TrxR1 substrate turnover, NADPH consumption readout | Potency, µM (titrated, usually from 114 µM), for inactives: at the highest dose activity change, negative = substrate turnover | actives 0.01% (n = 390,000) | AID 588456, 2011; note: potency is the fitted concentration of half-maximal effect; % is set by controls: 0 for no effect and ±100 for the full control effect; nearly all actives have a fitted effect of over 50% in size
Target sequence (O89049 whole entry, looked up): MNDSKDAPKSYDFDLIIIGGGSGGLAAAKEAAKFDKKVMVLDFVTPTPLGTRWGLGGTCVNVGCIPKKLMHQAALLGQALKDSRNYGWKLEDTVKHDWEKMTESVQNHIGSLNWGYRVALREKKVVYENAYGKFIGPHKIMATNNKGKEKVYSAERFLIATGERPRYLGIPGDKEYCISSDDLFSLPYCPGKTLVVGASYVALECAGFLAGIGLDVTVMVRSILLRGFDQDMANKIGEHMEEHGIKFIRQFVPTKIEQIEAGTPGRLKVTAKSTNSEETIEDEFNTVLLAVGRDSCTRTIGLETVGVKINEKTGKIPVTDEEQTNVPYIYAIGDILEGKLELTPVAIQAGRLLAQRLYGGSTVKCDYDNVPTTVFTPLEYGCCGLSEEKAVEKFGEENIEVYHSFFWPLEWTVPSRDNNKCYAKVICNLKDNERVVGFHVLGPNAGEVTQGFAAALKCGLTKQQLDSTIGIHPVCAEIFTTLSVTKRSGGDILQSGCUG
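Rat TrxR1, dispensed at 90 nM, was prereduced with 400 uM NADPH (final) for 5 min at ~22 deg C, then incubated with compound 15 min before 400 uM selenite. A first-read NADPH fluorescence drop versus no-compound background flagged substrates.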
rTrxR1 inhibitor: qHTS Assay for Inhibitors of Mammalian Selenoprotein Thioredoxin Reductase 1 (TrxR1): qHTS; Potency, µM (top dose mostly 114 µM), without a hit: top-dose activity change, negative = inhibition, actives largely listed as inhibitors; AID 588453, 2011; recombinant rTrxR1, NADPH fluorescence consumption, selenite substrate; actives 1% (n = 390,000); Thioredoxin reductase 1, cytoplasmic (Rattus norvegicus), O89049; note: potency is the fitted concentration of half-maximal effect; % is set by controls: 0 for no effect and ±100 for the full control effect; nearly all actives have a fitted effect of over 65% in size
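Rat TrxR1 (90 nM in the dispensed reagent) was pre-reduced with 400 uM NADPH for 5 min at room temperature, then incubated with compound for 15 min. After 400 uM selenite was added, NADPH fluorescence (Ex 340/Em 450 nm) was followed for 8 min.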
AT treatment: qHTS Assay for Identifying a Potential Treatment of Ataxia-Telangiectasia; Potency, µM (highest dose often 57.5 µM), without a hit: top-dose activation, hits mostly activators; AID 485349, 2010; F2112 A-T fibroblasts, KAP-1 phosphorylation AlphaLISA; neocarzinostatin DNA damage 30 min before lysis; actives 0.19% (n = 320,000); note: potency is the fitted concentration of half-maximal effect; % of control where 0% means no effect; nearly all actives have a fitted effect of over 45% in size
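hTERT-immortalized A-T patient fibroblasts (F2112), 500 cells/well in OPTI-MEM, 1% FBS, got compounds for 60 min, then NCS for 30 min at 37C. Lysates were then assayed for phospho-KAP-1 by AlphaLISA (anti-pKAP1 donor, anti-KAP1 acceptor beads), 6 hr at 25C.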
N370S GC mod: qHTS Assay for Inhibitors and Activators of N370S glucocerebrosidase as a Potential Chaperone Treatment of Gaucher Disease | actives 0.092% (n = 330,000) | Lysosomal acid glucosylceramidase (Homo sapiens), P04062 | Potency, µM (top dose mostly 59.4 µM), for inactives: at the top dose activity change, negative = inhibition, most hits filed as inhibitors | N370S GC spleen homogenate, 4MU-glucoside fluorescence | AID 2101, 2009;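 note: potency is the fitted concentration of half-maximal effect; 0% = full enzyme activity and -100% = no enzyme basal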
Akt phos inh: HTS Assay for Inhibitors of Akt Phophorylation: Primary Screen. actives 0.32% (n = 360,000). Neuro2A IGF-stimulated pAkt S473 HTRF, 20 min; hits give low values. activity change, % for hits at 50 µM; in the data active = activity change below about -80%; inconclusive = mostly about -51% to -80%; note: % is set by controls: 0 for no effect and ±100 for the full control effect
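Single-point screen (50 µM final compound) in Neuro2A cells stimulated 20 min with 6 nM IGF at 37 deg C. After lysis, Ser473-phosphorylated Akt read by HTRF (ex 330 nm, em 615/665 nm) as the 665/615 ratio.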
Active calls of the source: *; i = inactive; ? = inconclusive; . = not tested or not shown; [ ] = dose if it differs, or a comment. Shown are actives, neighbours in structure and some others; about 1.4% of the full set was active somewhere. Unless noted, calls come from the whole dose curve; as a rule, active = well fitted curve in the direction sought with a large enough effect; inconclusive = small, poorly fitted or top-dose-only effect, or another doubt; inactive = no such curve, though single readings can be large; an effect the other way counts as inactive or inconclusive.

SMILES | Pin1 inhibitor | TrxR1 substrate | rTrxR1 inhibitor | AT treatment | N370S GC mod | Akt phos inh
CCC(C)C(=O)Nc1c2c(nc3c1CCC3)CCCC2 (stereo not given) | 0% | 0% | -2% | 3% | -3% | -101%*
O=C(N/N=C/c1ccco1)c1cccc(N2Cc3ccccc3C2)c1 | . | 3% | 50µM* | -2% | -5% | i
Cc1cc(C)nc(SCc2cc(=O)c(OC(=O)c3ccco3)co2)n1 | 1% | 14% | 21% | 3% | 1% | i
Oc1ccc(NCc2ccccc2OCc2ccc(Cl)cc2)cc1 | ? | -18% | 79µM* | . | . | .
O=C1ON=C(c2ccccc2)/C1=C/c1ccc(O)cc1 | -1% | -1% | 14µM* | -12% | 0% | i
COC(=O)c1cc(Br)ccc1NC(=O)Nc1ccccc1 | -1% | 6%[57.1 µM] | 2% | -2% | 5% | i
O=C1CCc2cc(S(=O)(=O)Nc3ccncc3)ccc2N1 | 2% | . | . | . | . | .
COC(=O)CS(=O)(=O)c1nnc([C@H](Cc2ccccc2)NC(=O)OC(C)(C)C)o1 | 1% | 1% | 1.3µM* | -2% | 3% | i
O=c1c2ccccc2nc2n1CCCS2 | -12% | 14% | 30% | -1% | 9% | i
COc1ccc(CN2C(=O)c3ccccc3NC2c2ccc(OC)c(COc3ccc(NC(C)=O)cc3)c2)cc1 (stereo not given) | 6% | . | . | . | . | .
COc1cccc(C)c1NC(=O)C(OC(=O)CNC(=O)c1ccccc1)c1ccccc1 (stereo not given) | 5% | . | . | . | . | .
Cc1ccc(S(=O)(=O)CCc2nc3ccccc3s2)cc1 | -2% | -6% | 6%[57.1 µM] | 1% | 5% | -101%*
CCCCOc1c(Br)cc(/C=C2\N=C(C)OC2=O)cc1OCC | ? | 1% | 40µM* | 28% | 3% | i
CCOC(=O)C1=C(C)OC(N)=C(C#N)C1c1ccoc1 (stereo not given) | -12% | 6% | ? | 2% | 6% | i
CCOc1ccc(C(c2c(O)cc(C)n(CCOC)c2=O)N2CCN(c3ccccc3)CC2)cc1 (stereo not given) | 0% | 8%[57.1 µM] | 11µM* | . | . | .
CN(C)C(=O)C12CCC(C)(c3nc4ccccc4nc31)C2(C)C (stereo not given) | -8% | 10%[57.1 µM] | 5% | -1% | 28% | i
c1ccc(OCCn2c(-c3ccco3)nc3ccccc32)cc1 | 28% | 13% | 14µM* | -1% | 23% | i
O=C(C[n+]1cc(Br)cc(Br)c1)c1ccc(I)cc1 | . | -5% | -22% | . | . | .
Cc1ccc(S(=O)(=O)NC(=S)NC2CCCCC2)cc1 | -12% | 8% | 3.5µM* | 2% | 3% | i
O=C(Nc1ccccc1)c1c(F)cccc1F | 3% | 8% | 22% | 10% | -26% | i
CSc1oc(-c2ccc(F)cc2)nc1S(=O)(=O)c1ccccc1 | 3% | -4% | 13% | -1% | 8% | i
Cn1c(=O)[nH]c(=O)c2c1nc(OC(=O)c1ccccc1)n2CC(O)COc1ccccc1 (stereo not given) | -11% | 0% | -3% | 2% | 12% | -126%*
COc1ccccc1Nc1nc(N)nc(CN2CCCCCC2)n1 | 4% | 7%[57.1 µM] | 14µM* | 4% | -4% | i
COc1ccc(-c2nc(CS(=O)CC(=O)NCc3ccc(C)cc3)c(C)o2)cc1OC (stereo not given) | -2% | 9% | 50µM* | -1% | -11% | i
O=C1Cc2cc(S(=O)(=O)N3CCN(c4cccc(C(F)(F)F)c4)CC3)ccc2N1 | 23%[230 µM] | . | . | . | . | .
CCSc1nnc2c(n1)OC(c1sccc1C)N(C(C)=O)c1ccccc1-2 (stereo not given) | 2% | -8% | -1% | . | . | .
